Data reported in PubChem BioAssay (NCATS).
Inconclusive results are not listed. The source made the active and inactive calls. Calls follow the shape of the dose curve; as a rule, active = well fitted cell-killing curve with a large enough effect; inconclusive = small, poorly fitted or top-dose-only effect, or effect the other way; inactive = flat fitted curve, though single readings scatter.

Test: qHTS assay for cell viability of the p53RE-bla HCT-116 cell line (AID 743292); also: nearly all actives have a fitted effect of over 55% in size
Conditions: p53RE-bla HCT-116 viability, ATP luminescence, 16 h; series mostly up to 95 µM; activity change, negative = cytotoxicity: at the top concentration
Text: U.S. Tox21 Program National Center for Advancing Translational Sciences [NCATS] NIH Chemical Genomics Center [NCGC] U.S. Environmental Protection Agency [EPA] National Institutes of Environmental Health Sciences [NIEHS] National Toxicology Program [NTP] U.S. Food and Drug Administration [FDA] Tox21 Assay Overview: The CellTiter-Glo Luminescent Cell Viability Assay (Promega, Madison, WI) is a homogeneous method to determine the number of viable cells in culture based on quantitation of the ATP present, which signals the presence of metabolically active cells. This cell viability assay was used to screen environmental chemicals in the CellSensor p53RE-bla HCT-116 cell line (Invitrogen).
Tox21 Assay Protocol Summary: Cell viability after compound treatment was measured using a luciferase-coupled ATP quantitation assay (CellTiter-Glo viability assay, Promega, Madison, WI) in CellSensor p53RE-bla HCT-116 cell line (Invitrogen). Total intracellular ATP content corresponds to the number of metabolically competent cells after compound treatment. The cells were dispensed at 4,000 cells/5 uL/well in 1,536-well white/solid bottom assay plates using a Flying Reagent Dispenser (Aurora Discovery, San Diego, CA). The cells were incubated for 5 h at 37 C, followed by the addition of 23 nL of compounds dissolved in DMSO, positive controls or DMSO only using a pintool work station (Kalypsys, San Diego, CA). The assay plates were incubated for 16 h at 37 C, followed by the addition of 5 uL/well of CellTiter-Glo reagent. After 30 min incubation at room temperature, the luminescence intensity of the plates was measured using a ViewLux plate reader (PerkinElmer, Shelton, CT).
% is scaled to controls: 0 for no effect and ±100 for the full control effect; potency is read from the fitted curve at half-maximal effect.

SMILES | activity change, negative = cytotoxicity | Potency
C[C@]1(O)CC[C@H]2[C@@H]3CCC4=CC(=O)CC[C@]4(C)[C@@]3(F)[C@@H](O)C[C@@]21C | 8.63% (inactive) | 
Nc1ccc([As](=O)(O)O)cc1 | -1.75% (inactive) | 
Clc1ccc(C(c2ccc(Cl)cc2)C(Cl)(Cl)Cl)cc1 |  | 50.1 µM (active)
CCOC(=O)CC(SP(=S)(OC)OC)C(=O)OCC (configuration not stated) |  | inactive
O=C1c2ccccc2C(=O)c2ccccc21 | -2.02% (inactive) | 
Nc1ccccc1C(=O)O | -9.62% (inactive) | 
O=P1(N(CCCl)CCCl)NCCCO1 (configuration not stated) |  | inactive
COP(=S)(OC)Oc1cc(Cl)c(Cl)cc1Cl | 6.39% (inactive) | 
CC1(C)C(C=C(Cl)Cl)C1C(=O)OC(C#N)c1cccc(Oc2ccccc2)c1 (configuration not stated) | -5.71% (inactive) | 
Nc1nc(N)nc(NC2CC2)n1 | -2.63% (inactive) | 
O=C1c2ccccc2C(=O)C1C(=O)C(c1ccccc1)c1ccccc1 | 0.325% (inactive) | 
CC(C)NC(C)C | -0.268% (inactive) | 
Oc1ccc(Cl)cc1 | -8.83% (inactive) | 
CCCC(C)(COC(N)=O)COC(N)=O |  | inactive
[N-]=[N+]=CC(=O)OC[C@H](N)C(=O)O | -2.4% (inactive) | 
COP(=S)(OC)SCN1C(=O)c2ccccc2C1=O | 6.7% (inactive) | 
COP(=S)(OC)Oc1ccc(SC)c(C)c1 |  | inactive
CC(C)c1cccc(C(C)C)c1O | 4.24% (inactive) | 
COC(=O)C(c1ccccc1)C1CCCCN1 (configuration not stated) |  | inactive
NCCc1ccc(O)cc1 | 0.406% (inactive) | 
C[C@]12CCC(=O)C=C1CC[C@@H]1[C@@H]2CC[C@@]2(C)[C@H]1CC[C@]2(C)O | 4.46% (inactive) | 
C[C@]12CCC(=O)C=C1CC[C@@H]1[C@@H]2CC[C@]2(C)C(=O)CC[C@@H]12 |  | inactive
COc1cc(OC)c(OC)cc1C=O | -8.12% (inactive) | 
CCC(C)(C)c1ccc(O)cc1 |  | inactive
CN1C[C@H](C(=O)N[C@]2(C)O[C@@]3(O)[C@@H]4CCCN4C(=O)[C@H](Cc4ccccc4)N3C2=O)C=C2c3cccc4[nH]cc(c34)C[C@H]21 |  | inactive
O=C(O)CCCc1ccc(N(CCCl)CCCl)cc1 |  | inactive
Nc1ccccc1 | 0.0959% (inactive) | 
